In PubChem BioAssay (NCI) one finds growth data, which are given here for seven compounds.

This is part of a sample that, as a whole, favours compounds with a hit. Of some 83,000 tested, about 20% had one in any assay.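 The test compound was applied at a single concentration to cells in 96-well plates for 48 hours, and percent growth was recorded.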 Unmarked numbers belong to inactive results. The source made the active and inactive calls. The calls were made as follows: active = growth percent below 10; inactive = the rest.

Some test systems named below: NCI-H23 lung; NCI-H226 lung; NCI-H322M lung; HOP-62 NSCLC; NCI-H460 lung; HOP-92 NSCLC; NCI-H522 lung; A549/ATCC NSCLC; 786-0 renal; COLO 205 colon; DU-145 prostate; K-562 leukemia; MALME-3M melanoma; MDA-MB-231 breast; RXF 393 renal; SF-268 CNS; SF-295 CNS; SF-539 CNS; UACC-257 melanoma; M14 melanoma.
Assay in all cases: NCI-60 one-dose screen, 48 h (100 = growth as untreated, 0 = no growth, -100 = all killed)
Common to all, as to conditions: 10 µM unless noted

Turning to `COc1ccc(C(=O)c2nccc3cc(OC)c(OC)cc23)cc1OC`, the growth in the assay on NCI-H23 lung is 51.9%; in the assay on NCI-H226 lung, 97%; with NCI-H322M lung, 120%; with HOP-62 NSCLC, 95.3%; in the assay on NCI-H460 lung it was 103%; in the assay on HOP-92 NSCLC, 78.5%. Moreover, the growth was 33.4% in the assay with NCI-H522 lung; 98.3% with A549/ATCC NSCLC; 109% in the assay with 786-0 renal; 126% with COLO 205 colon; 104% in the assay on DU-145 prostate; 103% with K-562 leukemia. Further, the growth in the assay with MALME-3M melanoma is 103%; in the assay with MDA-MB-231 breast, 85%; in the assay on RXF 393 renal it was 99.4%; with SF-268 CNS, 89.3%; in the assay on SF-295 CNS, 92.6%; in the assay on SF-539 CNS it was 94.3%. Also, the figures for the growth in the assay on UACC-257 melanoma and with M14 melanoma were -11.2% (active) and 89.3%, respectively.

On to `Cc1ccc2c(c1)C(C)Cc1c(Cl)ncnc1N2C` (stereo not given), for which the growth with NCI-H23 lung was 20.7%; in the assay with NCI-H226 lung, -7.14% (active); with NCI-H322M lung it was 32.3%; with HOP-62 NSCLC, 17.5%; with NCI-H460 lung it was 30.6%; in the assay with HOP-92 NSCLC, 28.9%. The growth in the assay on NCI-H522 lung was 69%; in the assay on A549/ATCC NSCLC, 16.4%; with 786-0 renal it was 1.48% (active); in the assay on COLO 205 colon it was -56.1% (active); with DU-145 prostate, 79.8%; in the assay on K-562 leukemia it was 30.9%. Besides, the growth in the assay on MALME-3M melanoma was 14.6%; in the assay with MDA-MB-231 breast, -31.9% (active); in the assay on RXF 393 renal it was 4.04% (active); in the assay on SF-268 CNS, 22.6%; with SF-295 CNS, 18.4%; in the assay on SF-539 CNS it was 29%. Besides, the growth in the assay with UACC-257 melanoma is 20.1%; in the assay on M14 melanoma it was 15.1%.

On to `C=CCCC1(C)NC(=O)NC1=O` (stereo not given), for which the growth in the assay on NCI-H23 lung is 96.5%; with NCI-H226 lung, 105%; in the assay with NCI-H322M lung it was 108%; with HOP-62 NSCLC it was 84%; with NCI-H460 lung it was 104%; in the assay with HOP-92 NSCLC, 87.1%. The growth is 86.1% in the assay on NCI-H522 lung; 93.4% in the assay on A549/ATCC NSCLC; 93.5% in the assay with 786-0 renal; 102% in the assay with COLO 205 colon; 102% with DU-145 prostate; 83.3% with K-562 leukemia. The growth with MALME-3M melanoma was 111%; in the assay with MDA-MB-231 breast, 101%; with RXF 393 renal, 121%; in the assay with SF-268 CNS it was 98%; in the assay on SF-295 CNS, 95.7%; in the assay with SF-539 CNS, 104%. Moreover, the growth is 104% in the assay on UACC-257 melanoma and 98.1% in the assay with M14 melanoma.

`C[C@H]1[C@H](C)CC[C@]2(C(=O)O)CC[C@]3(C)C(=CC[C@@H]4[C@@]5(C)C/C(=C/c6cccnc6)[C@H](O)C(C)(C)[C@@H]5CC[C@]43C)[C@H]12`: the growth is 14.3% [100 µM] in the assay with NCI-H23 lung; -24.2% [100 µM] (active) with NCI-H226 lung; -16.4% [100 µM] (active) in the assay with NCI-H322M lung; -29.1% [100 µM] (active) in the assay on HOP-62 NSCLC; -31.1% [100 µM] (active) in the assay on NCI-H460 lung; -3.06% [100 µM] (active) with HOP-92 NSCLC. The growth in the assay with NCI-H522 lung was -4.55% [100 µM] (active); in the assay on A549/ATCC NSCLC, 8.85% [100 µM] (active); with 786-0 renal it was 1.92% [100 µM] (active); with COLO 205 colon, -80.4% [100 µM] (active); in the assay on DU-145 prostate, 5% [100 µM] (active); with K-562 leukemia, 13.3% [100 µM]. The growth in the assay with MALME-3M melanoma was -24.2% [100 µM] (active); with MDA-MB-231 breast, -17.6% [100 µM] (active); in the assay on RXF 393 renal, -13.3% [100 µM] (active); with SF-268 CNS it was 21.8% [100 µM]; in the assay on SF-295 CNS it was -27.3% [100 µM] (active); in the assay with SF-539 CNS, -42.1% [100 µM] (active). Besides, the growth is 0.776% [100 µM] (active) in the assay on UACC-257 melanoma and 1.69% [100 µM] (active) with M14 melanoma.

Regarding `C=C(C)[C@@H]1CC[C@]2(COCCCN)CC[C@]3(C)[C@H](CC[C@@H]4[C@@](C)(CCCNCCCN)[C@H](C(=C)C)CC[C@]43C)[C@@H]12`, the growth in the assay with NCI-H23 lung was -53.5% [100 µM] (active); with NCI-H226 lung, -41.6% [100 µM] (active); in the assay with NCI-H322M lung, -76.2% [100 µM] (active); in the assay on HOP-62 NSCLC, -47.7% [100 µM] (active); in the assay on NCI-H460 lung it was -74.7% [100 µM] (active); in the assay with HOP-92 NSCLC, -69.5% [100 µM] (active). In addition, the growth in the assay with NCI-H522 lung was -49.8% [100 µM] (active); in the assay on A549/ATCC NSCLC it was -55.7% [100 µM] (active); in the assay on 786-0 renal, -49.7% [100 µM] (active); in the assay with COLO 205 colon it was -50.3% [100 µM] (active); with DU-145 prostate, -83.4% [100 µM] (active); in the assay with K-562 leukemia, -34.1% [100 µM] (active). Also, the growth in the assay with MALME-3M melanoma was -58.2% [100 µM] (active); with MDA-MB-231 breast, -63.8% [100 µM] (active); with RXF 393 renal, -48.6% [100 µM] (active); in the assay on SF-268 CNS it was -58.7% [100 µM] (active); in the assay with SF-295 CNS it was -52.7% [100 µM] (active); in the assay on SF-539 CNS, -62.2% [100 µM] (active). In addition, the growth with UACC-257 melanoma was -74.1% [100 µM] (active); in the assay on M14 melanoma, -35.4% [100 µM] (active).

For the compound `CC/C=C(\C)C(CCC)(CN=O)C(=O)OCC` (stereo not given), the growth with NCI-H23 lung is 99.7%; with NCI-H226 lung it was 109%; with NCI-H322M lung, 107%; with HOP-62 NSCLC, 93%; in the assay with NCI-H460 lung it was 114%; in the assay with HOP-92 NSCLC it was 102%. In addition, the growth in the assay on NCI-H522 lung is 92.8%; with A549/ATCC NSCLC, 85.8%; with 786-0 renal, 104%; with COLO 205 colon, 104%; in the assay on DU-145 prostate, 111%; with K-562 leukemia, 114%. In addition, the growth in the assay with MALME-3M melanoma is 105%; in the assay with MDA-MB-231 breast, 94.8%; in the assay on RXF 393 renal, 123%; in the assay on SF-268 CNS it was 105%; in the assay on SF-295 CNS it was 112%; in the assay on SF-539 CNS, 98.9%. The values for the growth in the assay on UACC-257 melanoma and with M14 melanoma were 85.8% and 99.3%, respectively.

With `c1nc(N2CCOCC2)c2[nH]ccc2n1`, the growth in the assay on NCI-H23 lung was 116%; in the assay with NCI-H226 lung, 114%; in the assay with NCI-H322M lung it was 104%; in the assay with HOP-62 NSCLC it was 114%; in the assay on NCI-H460 lung, 104%; in the assay with HOP-92 NSCLC it was 69.8%. Further, the growth was 102% with NCI-H522 lung; 99.9% in the assay with A549/ATCC NSCLC; 101% with 786-0 renal; 113% in the assay with COLO 205 colon; 106% in the assay on DU-145 prostate; 92.7% in the assay on K-562 leukemia. The growth was 109% with MALME-3M melanoma; 107% in the assay with MDA-MB-231 breast; 117% in the assay on RXF 393 renal; 102% with SF-268 CNS; 112% in the assay on SF-295 CNS; 111% in the assay on SF-539 CNS. In addition, the figures for the growth with UACC-257 melanoma and in the assay on M14 melanoma were 105% and 103%, respectively.
